# Test results published in paper PMC4336329 (PLoS ONE, 2015).
# Among all 310,000 compounds or so, about 14,000 (4.5%) showed an effect of 50% or more. Effects have a minus sign here. This excerpt belongs to a sample that is enriched for strong results.
# Biological target: human ether-à-go-go-related gene (hERG) potassium channel (human, UniProt Q12809)
# Assay: primary screen, population patch clamp on CHO cells stably expressing hERG; higher = less effect of the substance
# 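Also: peak tail current of the secondary pulse compared with the same well before compound.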
# human ether-à-go-go-related gene (hERG) potassium channel, sequence (Q12809 whole entry, looked up): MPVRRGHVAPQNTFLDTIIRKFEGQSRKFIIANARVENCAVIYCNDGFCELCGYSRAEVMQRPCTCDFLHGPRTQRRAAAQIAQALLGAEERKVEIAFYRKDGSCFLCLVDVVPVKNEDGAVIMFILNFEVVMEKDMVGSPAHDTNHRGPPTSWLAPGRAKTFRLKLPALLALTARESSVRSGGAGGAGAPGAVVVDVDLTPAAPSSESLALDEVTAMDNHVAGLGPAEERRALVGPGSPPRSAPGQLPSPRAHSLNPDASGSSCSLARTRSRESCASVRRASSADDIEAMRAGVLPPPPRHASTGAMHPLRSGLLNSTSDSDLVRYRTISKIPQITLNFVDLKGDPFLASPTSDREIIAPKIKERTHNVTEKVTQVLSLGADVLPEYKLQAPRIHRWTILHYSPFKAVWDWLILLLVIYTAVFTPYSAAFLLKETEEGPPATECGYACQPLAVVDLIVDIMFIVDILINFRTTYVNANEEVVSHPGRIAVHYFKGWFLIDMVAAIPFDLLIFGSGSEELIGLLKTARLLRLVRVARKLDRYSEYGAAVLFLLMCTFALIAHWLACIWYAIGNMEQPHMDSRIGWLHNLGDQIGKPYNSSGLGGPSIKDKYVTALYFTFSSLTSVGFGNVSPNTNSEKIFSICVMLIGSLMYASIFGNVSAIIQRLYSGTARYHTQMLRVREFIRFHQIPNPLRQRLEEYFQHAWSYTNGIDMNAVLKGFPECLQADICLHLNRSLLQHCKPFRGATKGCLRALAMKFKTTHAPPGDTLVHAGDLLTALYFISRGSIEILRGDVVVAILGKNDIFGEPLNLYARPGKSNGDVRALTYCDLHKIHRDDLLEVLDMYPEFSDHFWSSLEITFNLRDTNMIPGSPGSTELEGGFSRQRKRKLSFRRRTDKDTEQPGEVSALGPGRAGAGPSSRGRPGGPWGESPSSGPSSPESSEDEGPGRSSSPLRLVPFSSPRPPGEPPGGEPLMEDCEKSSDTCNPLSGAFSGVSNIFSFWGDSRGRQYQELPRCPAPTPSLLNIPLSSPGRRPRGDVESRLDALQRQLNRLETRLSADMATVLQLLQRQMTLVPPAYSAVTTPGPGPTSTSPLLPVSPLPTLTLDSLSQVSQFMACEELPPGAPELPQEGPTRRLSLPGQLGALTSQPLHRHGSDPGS
row,Compound,"hERG current change (%, negative = inhibition) at 10uM [%]"
1,O=C(CN1CCN(CC(=O)Nc2ccccc2C(F)(F)F)CC1)Nc1ccccc1F,-30.2
2,CCOc1cc(/C=N/NC(N)=O)cc(Br)c1OCC(=O)Nc1ccccc1C,-65.7
3,O=C(Nc1ccc(Br)c(C(F)(F)F)c1)c1ccc(C(F)(F)F)cc1,11.8
4,COC(C(=O)N/N=C(\C)c1ccc(C(C)(C)C)cc1)c1ccccc1 (stereo not shown),13.1
5,CCOC(=O)C1(Cc2ccccc2)CCN(Cc2cccc(OC)c2O)CC1,-69.6
6,COc1ccc(-c2nc3n(n2)C(c2ccncc2)C(C(N)=O)=C(C)N3)cc1 (stereo not shown),0.391
7,O=C(CN1CCN(S(=O)(=O)c2ccccc2[N+](=O)[O-])CC1)NC(=O)NCc1ccco1,-5.96
8,C/C=C(\C)C(=O)NCCN1C2=NC[C@H](Cc3ccc(O)cc3)N2C[C@H]1Cc1ccc(O)cc1,16.5
9,CSc1ccc(CCCCCCOC(=O)C(C)(C)C)cc1,3.95
10,CC(=O)c1c(C)[nH]c(C(=O)COC(=O)CCCOc2ccccc2)c1C,18.7
11,O=c1[nH]c2cc3c(cc2cc1CN(Cc1cccnc1)Cc1nnnn1Cc1ccco1)OCCO3,-4.69
12,COc1ccc(CCNC(=O)C2CC(c3ccc([N+](=O)[O-])cc3)=NO2)cc1 (stereo not shown),-61.6
13,c1ccc(Cn2c(-c3ccco3)nc3nc4ccccc4nc32)cc1,6.13
14,CC1(C)CNC(=O)CC(C)(C)N1,4.53
15,Cc1cccc(NC(=O)c2ccc(S(=O)(=O)N3CCC(C)CC3)cc2)n1,-59.2
16,Cc1nc2ccc(N)cc2c(=O)n1Cc1ccc(Cl)cc1,-11.4
17,O=C(c1cc2ccccc2o1)N1CCCCCC1,-5.92
18,CC(=O)c1ccc(N2CCN(CC(O)COCc3ccco3)CC2)cc1 (stereo not shown),-56.3
19,COC(=O)c1[nH]c(C)c(/C(O)=C2\C(=O)C(=O)N(CCN(C)C)C2c2cc(OC)ccc2OC)c1C (stereo not shown),13.6
20,Cc1ccc(Nc2nc(Oc3ccc(OCc4ccccc4)nn3)nc(N3CCOCC3)n2)cc1,3.53
21,c1ccc(-c2ccc(-c3ccncn3)cc2)cc1,23.6
22,CCOC(=O)c1cnn(-c2ccccc2)c1-n1cccc1,-8.27

row,Compound,"hERG current change (%, negative = inhibition) at 10uM [%]"
1,CSCCC(NC(=O)C1CCC(C)CC1)C(=O)O (stereo not shown),16.6
2,COc1ccccc1OCc1cc(C(=O)N2CCCC(OCc3cccnc3)C2)no1 (stereo not shown),-22
3,CCOC(=O)c1c(C)[nH]c(C)c1S(=O)(=O)NCC1CCN(Cc2cccc(Cl)c2)CC1,-20.5
4,COc1ccc(/C=N/NC(=O)c2cccc(Br)c2)cc1Cn1cc(Cl)cn1,8.83
5,O=C(Nc1ccccc1)c1ccccc1Oc1ccc(C(F)(F)F)cc1[N+](=O)[O-],9.75
6,CC(=NCc1ccco1)c1c(C)[nH]n(-c2nc3ccccc3s2)c1=O,3.78
7,CCCCc1cc(=O)oc2cc(C)cc(OCC(=O)Nc3ccccn3)c12,28.6
8,Cc1ccc(OCC(=O)N2CCN(C3CCC(c4ccccc4)CC3)CC2)cc1.O=C(O)C(=O)O (stereo not shown),-62.8
9,Nc1cc(=O)[nH]c(SCC(=O)Nc2ccccc2Sc2ccc(Cl)cc2)n1,14.5
10,CC(=O)N1CCN(C(=O)COc2ccc(Br)cc2)CC1,-17.8
11,O=C(O)CCC(=O)N1CCN(c2nc(-c3ccccc3)c3ccccc3n2)CC1,13.7
12,COc1cccc(CNCCc2ccccc2)c1OC.Cl,5.21
13,O=C(NCc1ccccn1)C1CC(c2ccccc2Cl)=NO1 (stereo not shown),14.1
14,Cc1c(CCO)c(=O)[nH]n1C(=O)c1c(F)cccc1F,-1.76
15,NC(=O)c1ccc(NC(=O)CSc2nc3ccccc3c(=O)n2CCCN2CCOCC2)cc1,-5.06
16,CCOc1ccc(NC(=O)CN(C)C(=O)C2CCCC2)cc1OCC,27.8
17,COc1cc(NC(=O)CCCNC(=O)Cn2cnc3sc4c(c3c2=O)CCCC4)cc(OC)c1OC,29.6
18,O=C(N/N=C/C(Br)=C/c1ccccc1)c1ccccc1F,-38.5
19,Cc1[nH][nH]c(=O)c1C(c1cc(Br)ccc1O)c1c(C)[nH][nH]c1=O,12
20,Cc1ccc(C(=O)NC2CCN(CC(=O)Nc3cccc([N+](=O)[O-])c3)CC2)cc1,-71.4
21,CCCC[n+]1ccc(-c2nc3ccc([N+](=O)[O-])cc3[nH]2)cc1,-59.5
22,O=C(CN1CCN(c2ccccc2)CC1)N1N=CCC1c1ccccc1 (stereo not shown),5.51

row,Compound,"hERG current change (%, negative = inhibition) at 10uM [%]"
1,COc1cccc(NC(=O)CSc2nc3ccccc3c(=O)n2C)c1,-7.76
2,COc1cc(-c2nc3ccccn3c2/N=C/c2cccc(F)c2)ccc1O,4.38
3,Cc1ccc2nc3c(cc(C(N)=S)c(=N)n3CCCOC(C)C)c(=O)n2c1,-74.4
4,CC1(C)COC(c2coc3ccccc3c2=O)OC1,3.85
5,Cc1ccc(OCC(=O)Nc2ccc(N3CCN(S(C)(=O)=O)CC3)cc2)cc1,17.4
6,CC1(C)CC(=O)c2sc(NC(=O)c3ccccc3)nc2C1,2.82
7,CCc1ccc2[nH]c(C)c(CN3CCCCCC3)c(=O)c2c1,-46.9
8,Br.C=CCn1c(=N)n(CC(=O)c2ccc(Cl)cc2)c2ccccc21,-36.1
9,O=c1oc2cc([N+](=O)[O-])ccc2nc1/C=C(\O)c1cccc(Br)c1,4.15
10,CCCOc1cccc(C(=O)Nc2cccc(NC(=O)c3ccco3)c2)c1,-21.8
11,COC(=O)CCCNC(=O)CC1C(=O)NCCN1Cc1ccoc1 (stereo not shown),22.1
12,Cc1ccc2c(c1)N(CC(=O)N1CCN(c3nc4ccccc4s3)CC1)C(=O)C(C)O2 (stereo not shown),-54.5
13,Cc1ccc(C(CNS(=O)(=O)c2ccc(F)cc2C)N2CCN(C)CC2)cc1 (stereo not shown),-57
14,COc1ccc(OC)c(Nc2nnc(C)c(=O)[nH]2)c1,6.27
15,Cc1ccc(C(=O)OCC(=O)Nc2ncc(C(F)(F)F)cc2Cl)cc1NC(=O)c1ccco1,-50.1
16,CN(C)CCN(C)Cc1ccccc1Sc1cccc2ccccc12.Cl,-65.3
17,CSc1sc(-c2n[nH]c(=S)n2C)c2c1C=CCC2,-56.8
18,COc1ccc(CN(CC2CCC(C(=O)O)CC2)C(=S)Nc2cccc(C)c2)cc1 (stereo not shown),-2.44
19,O=C1CCCN1CC(=O)N1CCCC(N2CCN(c3cccc(Cl)c3)CC2)C1 (stereo not shown),8.15
20,O=C(CNC(=O)c1cccs1)N/N=C/c1cccc(Cl)c1,-5.74
21,CC1(OC(=O)CCc2ccccc2)C(=O)C=C2C=C(c3ccc(C#N)cc3)N(C3CCCC3)C=C2C1=O (stereo not shown),-49.7
22,CCOC(=O)c1c(C)cc(C)n2c1nc1ccccc12,-38.8

row,Compound,"hERG current change (%, negative = inhibition) at 10uM [%]"
1,CC(=O)c1ccc(NC(=O)CNCC(c2ccccc2)N(C)C)cc1.O=C(O)C(=O)O (stereo not shown),2.26
2,O=C(Nc1c(C(=O)N2CCN(c3ccccn3)CC2)oc2ccccc12)c1ccc([N+](=O)[O-])cc1,-51
3,COC(=O)Cc1cc(=O)n(-c2nc3ccccc3[nH]2)[nH]1,-23.3
4,O=C(CNC(=O)c1sc2ccccc2c1Cl)Nc1ccccc1F,-6.72
5,COc1ccc(Cl)cc1NC(=O)CCCN1C(=O)CCC1=O,14.4
6,Cc1ccccc1/C=N\NC(=O)c1ccccc1-n1cccc1,18.5
7,CN(c1ccccc1)S(=O)(=O)c1cccc(C(=O)OCC(=O)Nc2ccc3[nH]c(=O)[nH]c3c2)c1,19.6
8,Cc1cc2c(NC(=O)Nc3ccc(F)cc3)cccc2nn1,8.16
9,Cc1cccn2c(=O)c3cc(C#N)c(=O)n(CCCN4CCOCC4)c3nc12,-60.7
10,CCn1c(SCC(=O)Nc2nc(C)cs2)nnc1-c1ccoc1C,-1.96
11,O=C(CCCN1C(=O)CSc2ncccc21)N1CCN(Cc2ccccc2)CC1,6.42
12,CC1(C)Cc2cccc(OCC(=O)N3CCN(S(=O)(=O)c4ccc(F)cc4)CC3)c2O1,-21.6
13,CC1CCCN(C(=O)NC(=O)c2ccc(Cl)cc2)C1 (stereo not shown),3.85
14,CN(C)c1nc(Oc2ccc(=O)n(-c3ccccc3)n2)nc(N2CCOCC2)n1,9.19
15,O=C1N=C(N2CCN(c3ccccc3)CC2)S/C1=C/c1cccs1,-49.3
16,CCCCNc1ncnc2sc3c(c12)CCN(CCC)C3,-76
17,O=C(c1[nH]nc2c1CCc1ccccc1-2)N1CCN(Cc2ccc3c(c2)OCO3)CC1,-26.9
18,CCN(CC)CCCn1c2c(c(SCC(=O)Nc3nc4ccccc4s3)nc1=O)CCC2,-71.2
19,CS(=O)(=O)Nc1ccc(C(=O)NCCSCc2ccccc2)cc1,-45.1
